According to PubChem BioAssay AID1159580 (chemical genetic matrix, 2015):
“And” between values parts separate entries of the source, which are not always exact repeats. Equal values may be shown once. Hit rate of the full screen: of about 5,500 compounds, about 2,000 (36%) were called active. Inconclusive results (about 18%) are left out. No stated cut-off is given here; in the data, active means normalized growth mostly below about 0.91 (no sharp cut-off); inconclusive means no clear call, values can overlap the other calls; inactive means mostly above about 0.92. The list shows a part of the results.

Test: chemical genetic growth profiling, strain panel (AID 1159580);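 further: tested at 20 µM; growth read once vehicle control cultures reached saturation at 30 °C; 1 = growth at the plate median or of vehicle wells; lower values mean less growth of the strain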
Details: S. cerevisiae deletion strains, growth OD

Measured: normalized growth

NCC(O)c1ccc(O)c(O)c1 (stereo unspecified)
inactive: locus YAL040C, strain CLN3, hits give low values 1.01 and 1.02 | locus YCL061C, strain MRC1 (second series), hits give low values 0.998 | locus YDR363W, strain ESC2, hits give low values 0.991 | locus YER002W, strain NOP16, hits give low values 1.02 and 0.999 | locus YGR078C, strain PAC10, hits give low values 1 | locus YJR075W, strain HOC1, hits give low values 1.02 | locus YMR263W, strain SAP30, hits give low values 1.01 | locus YMR307W, strain GAS1, hits give low values 1.02 | locus YNL153C, strain GIM3, hits give low values 1.01 | locus YNL175C, strain NOP13, hits give low values 0.999 and 1.01 | locus YNL197C, strain WHI3, hits give low values 0.995 and 1.01 | locus YNL224C, strain SQS1, hits give low values 0.987 and 0.982 | locus YNL322C, strain KRE1, hits give low values 0.997 and 1.02 | locus YOR083W, strain WHI5 (second series), hits give low values 0.98 and 0.991 | locus YPL055C, strain LGE1, hits give low values 1 | locus YPL241C, strain CIN2, hits give low values 1.01
